Assay outcomes as filed in PubChem.
ADAM17 inh – ADAM17 inhibitors, primary screen, biochemical, QFRET. Disintegrin and metalloproteinase domain-containing protein 17 (Homo sapiens), P78536. recombinant ADAM17, EDANS/DABCYL FRET peptide cleavage. inhibition, % at 6.95 µM. 370,000 tested, 0.83% active. AID 720648, 2013;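 active = inhibition above the mean of compounds lying between control limits plus 3 SD, set per campaign, cut at about 8.5% in these data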;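 note: 0% = DMSO-only wells as the low control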
PLC-beta3 inh – human PLC-beta3 inhibitors, primary screen, biochemical, fluorescence; 1-phosphatidylinositol 4,5-bisphosphate phosphodiesterase beta-3 (Homo sapiens), Q01970; Purified PLC-beta3, fluorogenic substrate; inhibition, % at 12.2 µM; 370,000 tested, 0.18% active; AID 720704, 2013; in the data active = inhibition above about 11%;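 note: 0% = median of compound wells on plate and 100% = full blocker control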
PLCg1 inh – PLC-gamma1 enzyme inhibitors, primary screen, biochemical, fluorescence, purified enzyme. 1-phosphatidylinositol 4,5-bisphosphate phosphodiesterase gamma-1 (Homo sapiens), P19174. inhibition, % at 12.2 µM. 370,000 tested, 0.84% active. AID 720700, 2013. fluorogenic substrate
HGIII-sPLA2 inh – human group III sPLA2 inhibitors, primary screen, biochemical, QFRET, BODIPY PC-A2 liposome substrate | inhibition, % at 12.2 µM | 370,000 tested, 0.56% active | Group 3 secretory phospholipase A2 (Homo sapiens), Q9NZ20 | QFRET BODIPY PC-A2 liposome hydrolysis, fluorescence | AID 743126, 2013;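 active = inhibition above mean plus 3 SD of compounds lying within the high and low control bounds, cut at about 19% in these data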;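 note: 0% = median of test compound wells and 100% = no enzyme DMSO wells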
ADAM10 inh – human ADAM10 inhibitors, primary screen, biochemical, QFRET, HTS | Disintegrin and metalloproteinase domain-containing protein 10 (Homo sapiens), O14672 | recombinant ADAM10, EDANS/DABCYL FRET peptide cleavage, 3 h | inhibition, % at 7 µM | 370,000 tested, 0.62% active;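 active = inhibition above a per-campaign cutoff equal to the mean of compounds falling between control-based bounds plus 3 SD, cut at about 20% in these data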;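 note: 0% = DMSO wells while the 100% control is not disclosed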
Target sequence (O14672 214-748 limits assumed): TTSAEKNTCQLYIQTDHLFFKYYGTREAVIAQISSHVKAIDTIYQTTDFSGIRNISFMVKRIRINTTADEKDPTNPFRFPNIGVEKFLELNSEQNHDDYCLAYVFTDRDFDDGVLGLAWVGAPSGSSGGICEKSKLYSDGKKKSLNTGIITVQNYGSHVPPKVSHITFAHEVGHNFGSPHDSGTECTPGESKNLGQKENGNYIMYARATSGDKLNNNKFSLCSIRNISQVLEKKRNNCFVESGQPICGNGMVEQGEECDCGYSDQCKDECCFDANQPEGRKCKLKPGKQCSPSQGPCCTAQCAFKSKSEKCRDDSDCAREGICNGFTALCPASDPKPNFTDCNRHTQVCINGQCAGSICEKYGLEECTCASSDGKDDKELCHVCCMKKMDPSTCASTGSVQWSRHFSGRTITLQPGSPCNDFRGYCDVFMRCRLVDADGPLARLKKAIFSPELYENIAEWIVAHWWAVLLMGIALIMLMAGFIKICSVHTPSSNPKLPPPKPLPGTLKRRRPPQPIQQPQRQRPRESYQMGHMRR
proKLK7 act – proKLK7 zymogen activators, primary screen, biochemical, fluorescence intensity | Kallikrein-7 (Homo sapiens), P49862 | purified proKLK7, EDANS-DABCYL substrate fluorescence; 100% is mature enzyme control, 0% vehicle | activation, % at 7 µM | 370,000 tested, 0.9% active | AID 652039, 2013;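 active = activation above the mean of all tested compounds plus 3 SD, computed per campaign excluding outliers beyond control limits, cut at about 13% in these data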
PLCgamma1 ctr – PLC-gamma1 enzyme inhibitors, counter-screen for PLC-beta3 inhibitor project, biochemical, fluorescence. shares compounds with PLCg1 inh. purified PLC-gamma1, fluorogenic substrate. inhibition, % at 12.3 µM. 3,300 tested, 3.1% active. AID 743258, 2014
PLCb3 confirm – PLC-beta3 inhibitor confirmation, biochemical, fluorescence, purified enzyme; shares compounds with PLCg1 inh; fluorogenic substrate fluorescence; inhibition, % at 12.3 µM; 3,300 tested, 1% active; in the data active = inhibition above about 11%
* hit, by the source's call; i = inactive; / = not tested or not shown. The list is not random: actives were taken first. Their share in the collection is about 3.4%. Cut-off read from the data, not from the text of the source, unless noted: active = inhibition above about 9.5%; inactive = the rest.

SMILES | ADAM17 inh | PLC-beta3 inh | PLCg1 inh | HGIII-sPLA2 inh | ADAM10 inh | proKLK7 act | PLCgamma1 ctr | PLCb3 confirm
CC(C)(C)N1Cc2nnn(Cc3ccccc3)c2-c2cc(N3CCCC3)ccc2S1(=O)=O | -16 | -49 | -41 | 6 | -49 | -5 | / | /
CC1=[N+]([O-])C(C)(C)CC(C)(C)c2ccccc21 | 2 | 12* | 3 | 2 | 11 | 0 | -5 | -5
CCCC(=O)Nc1ccc2c(c1)C(=O)N(C)[C@H]1CC[C@@H](CC(=O)OC)O[C@@H]1CO2 | -2 | 2 | 1 | 2 | -2 | 1 | / | /
Cc1cc(C)n(CC(=O)NNC(=O)C2CC(=O)N(Cc3ccccc3Cl)C2)n1 (configuration not stated) | -1 | 0 | 12* | -1 | 4 | 0 | -4 | 1
O=C(c1ccccc1)N1N=C(c2cccs2)CC1c1ccccc1O (configuration not stated) | 4 | -14 | -8 | -32 | 12 | 0 | / | /
Clc1ccc(-c2cn3cccnc3n2)cc1Cl | -243 | -263 | -223 | 2 | i | 6 | / | /
CCN(CC)CCCNC1CCS(=O)(=O)C1 (configuration not stated) | 4 | 3 | 1 | 1 | 6 | 0 | / | /
COc1ccc(C(CCN2CCOCC2)c2c(O)cc(OC)cc2OC)cc1 (configuration not stated) | -4 | 3 | 0 | -5 | -5 | 0 | / | /
Cn1c(=O)c2c(nc(NCc3cccnc3)n2Cc2cccc(C(F)(F)F)c2)n(C)c1=O | 4 | 6 | 12* | -13 | 6 | 0 | -2 | 2
COC(=O)C1CCCN1C(=O)COc1ccc(Br)cc1Cl (configuration not stated) | 2 | 8 | 14* | -4 | 7 | 0 | -8 | -118
COc1ccc(-n2c(COc3ccc(C)cc3)nnc2SCC(=O)Nc2ccc(S(=O)(=O)Nc3cc(C)nc(C)n3)cc2)cc1 | 0 | 0 | 0 | -61 | 5 | 0 | / | /
O=C(CSc1nc(=O)n(CCN2CCOCC2)c2c1CCCC2)Nc1cccc([N+](=O)[O-])c1 | -3 | 19* | 3 | 8 | -6 | 0 | -3 | -2
COc1cccc(Cn2cc(COC(=O)N3CCCC3)nn2)c1 | -6 | -4 | 2 | 12 | -12 | 0 | / | /
Cc1ccc(S(=O)(=O)N2CCC(C(=O)N3Cc4ccccc4C3)CC2)cc1 | 3 | 2 | 10* | 5 | 8 | 0 | -5 | -1
CCN(C(=O)COC(=O)c1ccc(C=O)cc1)c1c(N)n(Cc2ccccc2)c(=O)[nH]c1=O | -9 | -24 | 19* | 11 | -14 | 0 | 0 | -13
COC(=O)[C@H](C(C)C)N(CCCc1cn(CC2CCCCC2)nn1)S(=O)(=O)c1ccccc1Br | 4 | -1 | 0 | -21 | 8 | 1 | / | /
CCCOc1ccc(CC(=O)NCCc2ccccc2)cc1OC | 4 | -1 | 12* | -3 | 4 | 0 | 0 | 4
CC1CCC(NC(=O)CN2C(=O)c3ccccc3S2(=O)=O)CC1 (configuration not stated) | 8 | -1 | 12* | 3 | 10 | 0 | -2 | 1
